Results as given in the supplement of paper PMC10849652.
About 8,800 targets were measured; listed, in parts, are those with a hit and a random draw of the rest. About 0.5% of all pairs of compound and target were hits.

Legend:
Assay in all cases: log2 fold change, soluble protein after heating vs DMSO (PISA); higher = thermal stabilisation; K562 lysate, 10 uM; active = over 0.2 and 3.5 SD of the protein, either way, in both replicates (recomputed)
lapatinib = compound: CS(=O)(=O)CCNCc1ccc(-c2ccc3ncnc(Nc4ccc(OCc5cccc(F)c5)c(Cl)c4)c3c2)o1 [lapatinib]
Procedure, shortened: (§1)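 K562 pellets were dounce-homogenised in PBS pH 7.4 containing 1 mM MgCl2, and the crude extract, at 1 mg/mL protein, was exposed to 10 μM compound for 30 min. Aliquots were heated for 3 min across 48°C-58°C, pooled, brought to 0.5% NP-40 at 4°C and spun at 21,000xg for 90 min, with the supernatant taken as soluble protein. TMTpro 16plex LC-MS/MS with equalised channel sums quantified that protein. Values are log-two fold changes in thermal stability relative to solvent controls, taken from duplicates.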

pictilisib = compound: CS(=O)(=O)N1CCN(Cc2cc3nc(-c4cccc5[nH]ncc45)nc(N4CCOCC4)c3s2)CC1 [pictilisib]
Procedure, shortened: as §1

crizotinib = compound: C[C@@H](Oc1cc(-c2cnn(C3CCNCC3)c2)cnc1N)c1c(Cl)ccc(F)c1Cl [crizotinib]
Procedure, shortened: as §1

[1] = compound: C[C@H](C1=CC=C(C=C1)C(=O)NC2=C3C=CNC3=NC=C2)N
Procedure, shortened: as §1

duvelisib = compound: C[C@H](Nc1ncnc2nc[nH]c12)c1cc2cccc(Cl)c2c(=O)n1-c1ccccc1 [duvelisib]
Procedure, shortened: as §1

gandotinib = compound: Cc1cc(Nc2cc(CN3CCOCC3)c3nc(C)c(Cc4ccc(Cl)cc4F)n3n2)n[nH]1 [gandotinib]
Procedure, shortened: as §1

tozasertib = compound: Cc1cc(Nc2cc(N3CCN(C)CC3)nc(Sc3ccc(NC(=O)C4CC4)cc3)n2)n[nH]1 [tozasertib]
Procedure, shortened: as §1

doramapimod = compound: Cc1ccc(-n2nc(C(C)(C)C)cc2NC(=O)Nc2ccc(OCCN3CCOCC3)c3ccccc23)cc1 [doramapimod]
Procedure, shortened: as §1

bafetinib = compound: Cc1ccc(NC(=O)c2ccc(CN3CC[C@H](N(C)C)C3)c(C(F)(F)F)c2)cc1Nc1nccc(-c2cncnc2)n1 [bafetinib]
Procedure, shortened: as §1

[2] = compound: Cc1cccc(CC(=O)N2CCc3c2ccc(-c2cn(C)c4ncnc(N)c24)c3F)n1
Procedure, shortened: as §1

nilotinib = compound: Cc1cn(-c2cc(NC(=O)c3ccc(C)c(Nc4nccc(-c5cccnc5)n4)c3)cc(C(F)(F)F)c2)cn1 [nilotinib]
Procedure, shortened: as §1

[3] = compound: Cc1nc(Nc2n[nH]c3c2CN(C(=O)N[C@H](CN(C)C)c2ccccc2)C3(C)C)c2sccc2n1
Procedure, shortened: as §1

dasatinib = compound: Cc1nc(Nc2ncc(C(=O)Nc3c(C)cccc3Cl)s2)cc(N2CCN(CCO)CC2)n1 [dasatinib]
Procedure, shortened: as §1

[4] = compound: Cc1ncc(-c2ccnc(Nc3ccc(S(C)(=O)=O)cc3)n2)n1C(C)C
Procedure, shortened: as §1

[5] = compound: Cn1cc(-c2ccc3c(c2)CCN3C(=O)Cc2cccc(C(F)(F)F)c2)c2c(N)ncnc21
Procedure, shortened: as §1

quisinostat = compound: Cn1cc(CNCC2CCN(c3ncc(C(=O)NO)cn3)CC2)c2ccccc21 [quisinostat]
Procedure, shortened: as §1

tipifarnib = compound: Cn1cncc1[C@@](N)(c1ccc(Cl)cc1)c1ccc2c(c1)c(-c1cccc(Cl)c1)cc(=O)n2C [tipifarnib]
Procedure, shortened: as §1

[6] = compound: NC(=O)Nc1cc(-c2cccc(F)c2)sc1C(=O)N[C@H]1CCCNC1
Procedure, shortened: as §1

[7] = compound: NC(=O)c1cnc(N[C@@H]2CCCC[C@@H]2N)nc1Nc1cccc(-n2nccn2)c1
Procedure, shortened: as §1

[8] = compound: NC1(c2ccc(-c3nc4ccn5c(=O)[nH]nc5c4cc3-c3ccccc3)cc2)CCC1
Procedure, shortened: as §1

Measured: log2 fold change

WDHD1 (UniProt O75717)
UniProt O75717, sequence (O75717 whole entry, looked up): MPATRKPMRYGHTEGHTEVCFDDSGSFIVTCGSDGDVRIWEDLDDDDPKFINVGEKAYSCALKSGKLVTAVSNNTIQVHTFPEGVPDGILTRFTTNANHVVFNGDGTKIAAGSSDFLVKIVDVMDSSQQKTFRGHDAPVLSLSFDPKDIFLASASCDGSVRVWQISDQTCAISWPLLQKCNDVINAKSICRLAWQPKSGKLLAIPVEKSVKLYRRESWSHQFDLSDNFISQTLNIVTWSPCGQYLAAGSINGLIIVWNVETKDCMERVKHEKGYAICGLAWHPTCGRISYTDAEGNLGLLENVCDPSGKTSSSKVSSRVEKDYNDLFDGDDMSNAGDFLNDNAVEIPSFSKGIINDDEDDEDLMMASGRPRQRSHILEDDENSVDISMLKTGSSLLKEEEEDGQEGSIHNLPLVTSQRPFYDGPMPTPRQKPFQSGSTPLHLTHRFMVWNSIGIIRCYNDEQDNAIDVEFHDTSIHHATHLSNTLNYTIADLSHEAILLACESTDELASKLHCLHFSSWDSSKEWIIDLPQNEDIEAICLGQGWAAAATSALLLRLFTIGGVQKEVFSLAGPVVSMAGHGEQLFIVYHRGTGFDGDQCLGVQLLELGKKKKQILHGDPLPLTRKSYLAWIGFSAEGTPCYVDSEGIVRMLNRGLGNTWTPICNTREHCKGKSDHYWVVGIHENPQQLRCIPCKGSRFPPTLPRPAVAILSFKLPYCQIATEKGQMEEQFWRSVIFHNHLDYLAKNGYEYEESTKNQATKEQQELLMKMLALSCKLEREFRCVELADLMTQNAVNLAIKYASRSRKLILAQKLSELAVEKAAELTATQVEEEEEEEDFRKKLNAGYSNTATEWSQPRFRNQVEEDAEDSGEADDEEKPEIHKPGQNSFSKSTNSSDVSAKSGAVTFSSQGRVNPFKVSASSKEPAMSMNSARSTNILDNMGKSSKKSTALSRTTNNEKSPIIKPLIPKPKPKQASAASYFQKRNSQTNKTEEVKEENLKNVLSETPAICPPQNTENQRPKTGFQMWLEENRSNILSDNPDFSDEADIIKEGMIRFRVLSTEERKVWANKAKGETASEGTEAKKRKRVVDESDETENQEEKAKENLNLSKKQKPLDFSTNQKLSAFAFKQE
inactive: lapatinib -0.017 | pictilisib -0.025 | crizotinib -0.035 | [1] 0.077 | duvelisib 0.007 | gandotinib -0.082 | tozasertib -0.043 | doramapimod 0.011 | bafetinib 0.023 | [2] -0.037 | nilotinib -0.008 | [3] 0.026 | dasatinib -0.023 | [4] 0.012 | [5] 0.01 | quisinostat -0.029 | tipifarnib -0.01 | [6] 0.008 | [7] 0.013 | [8] 0.01

ZNF318 (UniProt Q5VUA4)
inactive: lapatinib 0.031 | pictilisib 0.059 | crizotinib 0.023 | [1] -0.008 | duvelisib 0.046 | gandotinib -0.021 | tozasertib -0.019 | doramapimod -0.01 | bafetinib -0.086 | [2] 0.112 | nilotinib 0.043 | [3] -0.05 | dasatinib -0.104 | [4] -0.034 | [5] -0.002 | quisinostat 0.088 | tipifarnib -0.065 | [6] -0.004 | [7] -0.078 | [8] -0.028

VPS4A (UniProt Q9UN37)
UniProt Q9UN37, sequence (Q9UN37 whole entry, looked up): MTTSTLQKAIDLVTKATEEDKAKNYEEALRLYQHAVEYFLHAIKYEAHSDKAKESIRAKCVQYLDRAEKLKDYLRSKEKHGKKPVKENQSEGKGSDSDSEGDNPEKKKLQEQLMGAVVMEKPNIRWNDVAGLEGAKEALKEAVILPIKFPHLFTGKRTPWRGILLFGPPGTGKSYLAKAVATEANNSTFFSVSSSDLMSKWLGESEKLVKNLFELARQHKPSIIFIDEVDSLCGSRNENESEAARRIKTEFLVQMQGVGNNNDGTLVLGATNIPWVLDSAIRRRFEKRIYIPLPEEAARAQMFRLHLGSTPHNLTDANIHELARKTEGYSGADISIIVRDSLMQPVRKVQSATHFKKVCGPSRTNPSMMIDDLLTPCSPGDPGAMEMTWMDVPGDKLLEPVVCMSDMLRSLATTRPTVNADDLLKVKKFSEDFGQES
inactive: lapatinib 0.003 | pictilisib -0.034 | crizotinib -0.034 | [1] -0.042 | duvelisib -0.012 | gandotinib -0.066 | tozasertib 0.007 | doramapimod 0.038 | bafetinib 0.004 | [2] 0.056 | nilotinib -0.011 | [3] 0.008 | dasatinib -0.075 | [4] 0.002 | [5] 0.056 | quisinostat -0.027 | tipifarnib 0.023 | [6] 0.019 | [7] 0.004 | [8] -0.011

XPO6 (UniProt Q96QU8)
inactive: lapatinib -0.012 | pictilisib -0.069 | crizotinib -0.086 | [1] -0.158 | duvelisib 0.06 | gandotinib 0.005 | tozasertib 0.072 | doramapimod 0.034 | bafetinib -0.105 | [2] 0.175 | nilotinib 0.005 | [3] 0.027 | dasatinib -0.008 | [4] -0.054 | [5] -0.026 | quisinostat -0.123 | tipifarnib -0.018 | [6] 0.078 | [7] 0.033 | [8] -0.04

XPO5 (UniProt Q9HAV4)
UniProt Q9HAV4, sequence (Q9HAV4 whole entry, looked up): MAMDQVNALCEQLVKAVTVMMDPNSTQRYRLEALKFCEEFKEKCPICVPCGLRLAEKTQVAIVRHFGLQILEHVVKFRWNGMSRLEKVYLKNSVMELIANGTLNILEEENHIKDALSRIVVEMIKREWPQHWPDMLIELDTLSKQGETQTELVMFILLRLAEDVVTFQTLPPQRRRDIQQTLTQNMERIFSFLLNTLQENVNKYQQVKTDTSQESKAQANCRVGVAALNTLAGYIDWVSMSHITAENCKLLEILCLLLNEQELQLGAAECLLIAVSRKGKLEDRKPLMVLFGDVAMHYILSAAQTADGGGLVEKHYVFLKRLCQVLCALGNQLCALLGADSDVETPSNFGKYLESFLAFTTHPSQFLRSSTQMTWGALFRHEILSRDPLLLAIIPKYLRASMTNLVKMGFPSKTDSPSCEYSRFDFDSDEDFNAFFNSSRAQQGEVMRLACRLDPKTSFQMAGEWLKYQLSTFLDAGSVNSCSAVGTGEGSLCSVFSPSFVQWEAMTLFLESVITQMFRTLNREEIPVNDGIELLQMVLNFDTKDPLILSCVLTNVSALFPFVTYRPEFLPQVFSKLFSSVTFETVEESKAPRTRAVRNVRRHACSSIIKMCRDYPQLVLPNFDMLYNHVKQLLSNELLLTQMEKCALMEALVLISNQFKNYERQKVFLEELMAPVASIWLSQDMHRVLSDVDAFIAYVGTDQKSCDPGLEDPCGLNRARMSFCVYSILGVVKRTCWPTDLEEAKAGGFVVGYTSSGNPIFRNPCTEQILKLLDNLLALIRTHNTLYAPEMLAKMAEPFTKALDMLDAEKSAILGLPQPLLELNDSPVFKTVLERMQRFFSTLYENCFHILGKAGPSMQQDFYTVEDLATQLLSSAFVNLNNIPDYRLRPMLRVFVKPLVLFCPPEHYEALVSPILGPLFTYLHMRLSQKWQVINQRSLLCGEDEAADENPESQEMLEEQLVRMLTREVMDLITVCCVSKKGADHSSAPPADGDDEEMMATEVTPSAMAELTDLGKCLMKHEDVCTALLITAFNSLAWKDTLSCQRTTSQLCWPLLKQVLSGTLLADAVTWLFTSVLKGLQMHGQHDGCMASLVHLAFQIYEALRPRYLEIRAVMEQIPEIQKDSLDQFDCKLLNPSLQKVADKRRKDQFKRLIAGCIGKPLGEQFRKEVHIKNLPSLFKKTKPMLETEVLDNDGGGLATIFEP
inactive: lapatinib -0.042 | pictilisib 0 | crizotinib -0.085 | [1] -0.041 | duvelisib -0.017 | gandotinib -0.14 | tozasertib 0.013 | doramapimod -0.008 | bafetinib -0.006 | [2] 0.049 | nilotinib -0.025 | [3] -0.016 | dasatinib -0.068 | [4] 0.013 | [5] 0.005 | quisinostat -0.092 | tipifarnib -0.015 | [6] 0.029 | [7] 0.023 | [8] -0.024

VAC14 (UniProt Q08AM6)
inactive: lapatinib -0.034 | pictilisib -0.005 | crizotinib -0.047 | [1] -0.028 | duvelisib -0.004 | gandotinib -0.069 | tozasertib -0.005 | doramapimod 0.037 | bafetinib -0.036 | [2] 0.067 | nilotinib -0.014 | [3] 0.018 | dasatinib -0.022 | [4] 0.009 | [5] 0.058 | quisinostat -0.07 | tipifarnib -0.059 | [6] 0.012 | [7] -0.002 | [8] -0.027

WDR62 isoform 4 (UniProt O43379)
inactive: lapatinib -0.025 | pictilisib 0.028 | crizotinib -0.048 | [1] -0.021 | duvelisib 0.006 | gandotinib -0.032 | tozasertib 0.034 | doramapimod 0.038 | bafetinib -0.05 | [2] 0.08 | nilotinib -0.001 | [3] 0.003 | dasatinib -0.026 | [4] 0 | [5] 0.022 | quisinostat -0.103 | tipifarnib -0.051 | [6] 0.031 | [7] -0.02 | [8] -0.031

VPS11 (UniProt Q9H270)
inactive: lapatinib -0.025 | pictilisib -0.027 | crizotinib -0.029 | [1] -0.008 | duvelisib -0.04 | gandotinib -0.083 | tozasertib 0.024 | doramapimod 0.039 | bafetinib -0.077 | [2] 0.065 | nilotinib -0.007 | [3] -0.008 | dasatinib -0.003 | [4] -0.018 | [5] -0.002 | quisinostat -0.055 | tipifarnib -0.002 | [6] 0.06 | [7] -0.003 | [8] 0.003

USE1 (UniProt Q9NZ43)
UniProt Q9NZ43, sequence (Q9NZ43 whole entry, looked up): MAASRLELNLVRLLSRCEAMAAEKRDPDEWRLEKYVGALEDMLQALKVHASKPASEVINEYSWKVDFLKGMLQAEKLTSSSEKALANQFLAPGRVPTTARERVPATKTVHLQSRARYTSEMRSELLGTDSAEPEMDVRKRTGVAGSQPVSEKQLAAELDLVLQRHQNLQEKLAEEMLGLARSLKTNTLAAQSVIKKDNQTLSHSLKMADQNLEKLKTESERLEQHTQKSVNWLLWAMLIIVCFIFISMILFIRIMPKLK
inactive: lapatinib -0.035 | pictilisib 0.088 | crizotinib -0.057 | [1] 0.039 | duvelisib -0.056 | gandotinib -0.103 | tozasertib 0.011 | doramapimod 0.112 | bafetinib -0.019 | [2] 0.027 | nilotinib -0.019 | [3] 0.038 | dasatinib 0.068 | [4] 0.057 | [5] 0.02 | quisinostat 0.08 | tipifarnib -0.021 | [6] 0.029 | [7] -0.027 | [8] 0.025

ZNF451 (UniProt Q9Y4E5)
inactive: lapatinib -0.044 | pictilisib -0.054 | crizotinib -0.042 | [1] -0.053 | duvelisib 0.007 | gandotinib -0.069 | tozasertib -0.045 | doramapimod 0.052 | bafetinib -0.074 | [2] 0.003 | nilotinib 0.016 | [3] 0.013 | dasatinib -0.028 | [4] -0.033 | [5] 0.02 | quisinostat -0.044 | tipifarnib -0.049 | [6] 0.022 | [7] 0.044 | [8] -0.038

XAB2 (UniProt Q9HCS7)
inactive: lapatinib -0.02 | pictilisib -0.051 | crizotinib -0.096 | [1] 0.025 | duvelisib 0.038 | gandotinib -0.055 | tozasertib -0.073 | doramapimod 0.01 | bafetinib 0.065 | [2] 0.028 | nilotinib 0.032 | [3] -0.002 | dasatinib -0.051 | [4] 0.048 | [5] 0.017 | quisinostat 0.106 | tipifarnib -0.046 | [6] 0.046 | [7] -0.025 | [8] -0.01

VPS39 (UniProt Q96JC1)
active: [1] 0.603
inactive: lapatinib -0.018 | pictilisib -0.018 | crizotinib -0.066 | duvelisib 0.015 | gandotinib -0.169 | tozasertib 0.021 | doramapimod 0.015 | bafetinib -0.045 | [2] -0.229 | nilotinib 0.03 | [3] -0.008 | dasatinib -0.044 | [4] 0.024 | [5] -0.003 | quisinostat -0.046 | tipifarnib 0.002 | [6] 0.005 | [7] -0.008 | [8] -0.003

WDCP (UniProt Q9H6R7)
inactive: lapatinib -0.048 | pictilisib 0.017 | crizotinib -0.079 | [1] 0.022 | duvelisib 0.038 | gandotinib -0.058 | tozasertib -0.03 | doramapimod -0.02 | bafetinib -0.027 | [2] 0.002 | nilotinib -0.01 | [3] 0.001 | dasatinib -0.035 | [4] 0.006 | [5] -0.018 | quisinostat -0.107 | tipifarnib 0.009 | [6] 0.014 | [7] -0.069 | [8] 0.007

VPS35L (UniProt Q7Z3J2)
UniProt Q7Z3J2, sequence (Q7Z3J2 whole entry, looked up): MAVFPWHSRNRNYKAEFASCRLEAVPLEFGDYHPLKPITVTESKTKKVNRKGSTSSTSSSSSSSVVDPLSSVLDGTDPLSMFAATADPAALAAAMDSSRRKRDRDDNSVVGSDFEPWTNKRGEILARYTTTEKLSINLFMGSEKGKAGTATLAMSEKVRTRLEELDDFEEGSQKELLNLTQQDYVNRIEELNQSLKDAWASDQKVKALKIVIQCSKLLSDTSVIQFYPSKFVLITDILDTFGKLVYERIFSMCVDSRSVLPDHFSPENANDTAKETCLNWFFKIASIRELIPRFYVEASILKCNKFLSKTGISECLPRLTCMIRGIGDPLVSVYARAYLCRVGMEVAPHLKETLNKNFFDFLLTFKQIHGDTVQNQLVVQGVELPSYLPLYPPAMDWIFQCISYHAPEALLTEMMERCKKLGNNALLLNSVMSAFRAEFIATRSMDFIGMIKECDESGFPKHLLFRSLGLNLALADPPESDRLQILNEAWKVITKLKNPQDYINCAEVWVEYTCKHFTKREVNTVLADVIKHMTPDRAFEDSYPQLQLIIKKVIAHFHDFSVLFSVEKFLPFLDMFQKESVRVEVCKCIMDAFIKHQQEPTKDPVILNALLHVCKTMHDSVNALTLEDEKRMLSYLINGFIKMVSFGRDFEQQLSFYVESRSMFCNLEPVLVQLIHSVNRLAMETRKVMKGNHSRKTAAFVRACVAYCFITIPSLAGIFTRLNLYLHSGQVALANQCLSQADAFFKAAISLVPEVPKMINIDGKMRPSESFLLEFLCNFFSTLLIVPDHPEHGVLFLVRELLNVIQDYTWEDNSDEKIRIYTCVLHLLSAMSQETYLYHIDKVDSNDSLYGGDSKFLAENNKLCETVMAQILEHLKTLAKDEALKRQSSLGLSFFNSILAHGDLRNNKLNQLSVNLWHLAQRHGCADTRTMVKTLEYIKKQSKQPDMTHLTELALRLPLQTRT
inactive: lapatinib -0.016 | pictilisib -0.003 | crizotinib -0.028 | [1] -0.025 | duvelisib 0.02 | gandotinib -0.029 | tozasertib 0.026 | doramapimod 0.02 | bafetinib -0.052 | [2] 0.065 | nilotinib -0.019 | [3] -0.006 | dasatinib -0.088 | [4] 0.022 | [5] 0.008 | quisinostat -0.046 | tipifarnib 0.03 | [6] 0.043 | [7] 0.001 | [8] -0.044

VPS16 (UniProt Q9H269)
UniProt Q9H269, sequence (Q9H269 whole entry, looked up): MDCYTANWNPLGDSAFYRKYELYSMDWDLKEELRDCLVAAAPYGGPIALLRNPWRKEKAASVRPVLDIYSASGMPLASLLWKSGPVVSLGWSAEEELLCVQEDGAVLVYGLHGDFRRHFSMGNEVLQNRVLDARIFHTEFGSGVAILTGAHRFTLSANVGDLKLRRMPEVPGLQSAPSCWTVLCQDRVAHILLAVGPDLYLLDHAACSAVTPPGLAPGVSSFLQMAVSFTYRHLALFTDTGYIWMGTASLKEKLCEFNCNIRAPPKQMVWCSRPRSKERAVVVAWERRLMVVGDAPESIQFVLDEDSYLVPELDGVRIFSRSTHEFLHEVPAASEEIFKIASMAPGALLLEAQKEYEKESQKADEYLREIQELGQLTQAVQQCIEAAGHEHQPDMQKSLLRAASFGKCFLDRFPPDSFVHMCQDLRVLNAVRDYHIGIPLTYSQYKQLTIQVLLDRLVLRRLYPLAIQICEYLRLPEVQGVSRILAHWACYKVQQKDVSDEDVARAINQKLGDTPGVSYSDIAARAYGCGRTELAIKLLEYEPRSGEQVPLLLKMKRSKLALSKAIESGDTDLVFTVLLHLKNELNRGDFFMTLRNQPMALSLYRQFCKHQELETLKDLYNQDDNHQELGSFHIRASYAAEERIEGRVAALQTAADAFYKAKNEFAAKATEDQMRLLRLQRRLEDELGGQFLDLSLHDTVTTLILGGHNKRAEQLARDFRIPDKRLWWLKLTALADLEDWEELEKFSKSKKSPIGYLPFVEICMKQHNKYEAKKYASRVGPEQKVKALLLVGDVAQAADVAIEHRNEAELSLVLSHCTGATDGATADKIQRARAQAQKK
inactive: lapatinib -0.014 | pictilisib 0.005 | crizotinib -0.08 | [1] -0.019 | duvelisib 0.013 | gandotinib -0.024 | tozasertib 0.004 | doramapimod -0.013 | bafetinib -0.051 | [2] 0.03 | nilotinib 0 | [3] 0.011 | dasatinib -0.013 | [4] 0.014 | [5] 0.021 | quisinostat -0.095 | tipifarnib -0.012 | [6] 0.022 | [7] 0.004 | [8] 0.009

YES1 (UniProt P07947)
active: [6] 0.589
inactive: lapatinib 0 | pictilisib -0.063 | crizotinib -0.128 | [1] -0.101 | duvelisib -0.066 | gandotinib 0.212 | tozasertib -0.105 | doramapimod -0.005 | bafetinib 0.155 | [2] 0.092 | nilotinib 0.043 | [3] 0.008 | dasatinib 0.154 | [4] -0.104 | [5] -0.087 | quisinostat -0.084 | tipifarnib -0.157 | [7] 0.032 | [8] 0.054
